Consider six compounds from PubChem BioAssay (NCATS).

In assay [1] the target is Thyroid hormone receptor beta (Homo sapiens) (UniProt P10828). Nature of the assay: qHTS assay for small molecule antagonists of thyroid hormone receptor beta signaling (AID 588547; active means well fitted inhibition curve with a large enough effect in the signal ratio, with a control signal flat, not every such curve was filed as active; the % refers to the signal ratio;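 further: cells stimulated with 0.4 nM T3 agonist during compound exposure; on the % scale 0 is the no-effect control and ±100 the full control effect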). The following applies: TR-UAS-bla HEK293, beta-lactamase ratio, antagonist mode, 18 h. Summed up:
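Inhibition of T3-driven (0.4nM final) beta-lactamase reporter activity was measured over 0.59 nM to 92 uM compound after 18 h at 37 C. The cells were GripTite HEK293 TR-UAS-bla in charcoal/dextran-stripped serum, with CCF4 ratio read-out and IC50 from Hill fits.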

In assay [2] the target is Voltage-gated inwardly rectifying potassium channel KCNH2 (Homo sapiens) (UniProt Q12809). The experiment in a line: qHTS Assay for Small Molecule Inhibitors of the Human hERG Channel Activity (AID 588834).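 Further: top concentration of the series differs between compounds; on the % scale 0 is the no-effect control and ±100 the full control effect; lower thallium flux fluorescence means stronger hERG block; nearly all actives have a fitted effect of over 50% in size.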 The following applies: U2OS BacMam hERG, FluxOR thallium flux fluorescence; series mostly up to 46.1 µM. Summed up: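 Homogeneous FluxOR thallium flux assay using hERG-expressing U2OS cells (BacMam). Compound treatment about 10 minutes preceded stimulation; reduced fluorescence taken as channel block.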
For orientation: Quantitative high-throughput screening tests each substance at several concentrations.

The nature of assay [3]: S16 Schwann cell viability assay (CellTiter-Glo assay) (AID 624031).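 Further: native untransfected S16 rat Schwann cells; plate controls were DMSO-treated cells for no effect and cell-free wells for full effect; nearly all actives have a fitted effect of over 70% in size.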 The following applies: S16 rat Schwann cells viability, 24 h; series mostly up to 57.5 µM. Summed up: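 Rat S16 Schwann cells without reporter constructs received compound or DMSO for 24 h at 37 °C under 5% CO2. Cellular ATP was then quantified by CellTiter-Glo luminescence, with vehicle wells defined as 0% activity and cell-free wells as reference.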
(ATP-based viability assays read luminescence as a measure of living cells.)

A short description of assay [4]: S16 Schwann cell PMP22 intronic element firefly luciferase assay (AID 624032).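 Further: plate controls were DMSO for no effect and PTC124 positive control mean for full effect; nearly all actives have a fitted effect of over 30% in size.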 The settings on record: S16 rat Schwann cells, PMP22 element FLuc, 24 h; series mostly up to 57.5 µM. The method, boiled down: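 Luciferase reporter of PMP22 intronic-element expression in stably transfected S16 rat Schwann cells, read by ONE-Glo luminescence after 24 h compound exposure at 37 C. Activity scaled between DMSO (0%) and positive-control PTC124; concentration-effect curves quality-classified.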

Assay [5] in a line: S16 Schwann cell PMP22 intronic element beta-lactamase assay (AID 624044; calls by dose curve;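 further: 0% = DMSO and -100% = potassium clavulanate positive control; nearly all actives have a fitted effect of over 15% in size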). The settings on record: S16 rat Schwann cells, PMP22 element beta-lactamase FRET, 24 h; ratio activity, negative = inhibition: at 38.3 µM (top of the series) unless noted. Summed up: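 Beta-lactamase reporter under a PMP22 intronic regulatory element in stable S16 rat Schwann cells; 24 h compound exposure. 460 nm blue signal normalized between DMSO (0%) and potassium clavulanate, with 535 nm FRET tracking viability; curves classed by r2 and response.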

Assay [6] can be described thus: qHTS assay for small molecule agonists of the antioxidant response element (ARE) signaling pathway (AID 651741; active means well fitted activation curve with a large enough effect in the signal ratio; the % refers to the signal ratio; further: potency means the concentration at half of the fitted maximal effect; on activation: % of control where 0% means no effect). The following applies: HepG2 ARE-bla reporter, beta-lactamase FRET ratio, 16 h; series mostly up to 96 µM. The method, boiled down: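 Agonist activity is measured as ARE-driven beta-lactamase expression in a stable HepG2 reporter line, using 16 h compound treatment at 37 C and a FRET substrate fluorescence readout after 2 h.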

Assay [7] can be described thus: qHTS assay for small molecule activators of the p53 signaling pathway (AID 651743; active means well fitted activation curve with a large enough effect in the signal ratio, not every such curve was filed as active; the % refers to the signal ratio; further: potency means the concentration at half of the fitted maximal effect; on activation: % of control where 0% means no effect). The settings on record: HCT-116 p53RE-bla, beta-lactamase FRET ratio, 16 h; activation: stronger effect = higher value. Summed up: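 A beta-lactamase reporter under p53 response element control, stably carried by HCT-116 cells, reported pathway activation. Test compounds were applied for 16 hours at 37 C, and fluorescence was measured 2 hours after adding the B/G FRET substrate.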

Assay [8] in a line: qHTS assay for small molecule activators of the nuclear factor-kappa B (NF-kB) signaling pathway (AID 651749; active means well fitted activation curve with a large enough effect in the signal ratio; the % refers to the signal ratio; further: % of control where 0% means no effect). The settings on record: NF-kB-bla ME-180 cells, beta-lactamase FRET ratio, 16 h; stronger effect = higher value. The method, boiled down:
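FRET-based beta-lactamase detection in ME-180 cells reports NF-kB response-element-driven transcription following overnight (16 hr) compound treatment.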

Assay [9] can be described thus: qHTS assay for small molecule disruptors of the mitochondrial membrane potential - 5 hr assay (AID 651755; calls by dose curve; further: nearly all actives have a fitted effect of over 40% in size; further: potency means the concentration at half of the fitted maximal effect). The settings on record: JC-1-type ratio dye; series mostly up to 92.2 µM. The method, boiled down: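 Membrane-potential dye readout: red aggregate (540 ex/590 em) versus green monomer (490 ex/535 em) fluorescence after 30 min dye loading, following 5 hr compound exposure at 37C of overnight-plated HepG2 cells.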

The nature of assay [10]: qHTS assay to identify small molecules that stimulate interleukin-8 (IL-8) secretion (AID 651758; active means well fitted activation curve with a large enough effect in the signal ratio; the % refers to the signal ratio; further: potency means the concentration at half of the fitted maximal effect). The following applies: HTRF ratio (665/615); series mostly up to 92.2 µM. The method, boiled down:
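Secreted IL-8 measured homogeneously by TR-FRET (two labelled anti-IL-8 antibodies, 1-3 h at room temperature) after a 16 h, 37 C compound treatment of THP-1 cells at 2000 cells/well.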

A short description of assay [11]: qHTS assay for environmental chemicals that activate the Aryl hydrocarbon Receptor (AhR) signaling pathway (AID 651777). Further: nearly all actives have a fitted effect of over 15% in size. Further: potency means the concentration at half of the fitted maximal effect. On activation: % of control where 0% means no effect. The settings on record: 1A2-DRE human hepatoma cells, luciferase, 24 h; activation: stronger effect = higher value. Summed up:
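Measured luciferase activity, read 30 min after One-Glo addition at room temperature, from human hepatoma cells bearing a dioxin response element–CYP1A2 promoter reporter and exposed to compound for 24 hr at 37 C.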

Assay [12] concerns the target Peroxisome proliferator-activated receptor alpha (Homo sapiens) (UniProt Q07869). The experiment in a line: qHTS assay for small molecule agonists of the peroxisome proliferator-activated receptor alpha (PPARalpha) signaling pathway (AID 651778). Further: % of control where 0% means no effect. The settings on record: PathHunter PPARalpha complementation, chemiluminescence, 6 h; stronger effect = higher value. Summed up: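 Chemiluminescence from complemented enzyme reported PPARalpha activation in cells after 6 hr of compound treatment at 37 C. The detection reagent was incubated for 60 min at room temperature, and compounds were scored as agonists.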

Assay [13] deals with Luciferin 4-monooxygenase (Photinus pyralis) (UniProt P08659). Nature of the assay: Biochemical firefly luciferase enzyme assay for NPC (AID 624030).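 Further: purified P. pyralis luciferase at 10 nM with luciferin and ATP substrate; 0% = DMSO and -100% = full luciferase inhibition by PTC124 control; nearly all actives have a fitted effect of over 70% in size.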 The following applies: purified P. pyralis luciferase, luminescence, 5 min; series mostly up to 58.6 µM. Summed up: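 Direct inhibition of firefly luciferase enzyme (10 nM final, 50 mM Tris Acetate) assessed by luminescence within 5 minutes. Percent activity scaled between DMSO and PTC124 positive control, with concentration-effect curves classified by fit quality and response.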

The nature of assay [14]: qHTS assay for small molecule disruptors of the mitochondrial membrane potential - 1 hr assay (AID 651754; calls by dose curve; further: nearly all actives have a fitted effect of over 35% in size; further: potency means the concentration at half of the fitted maximal effect). The settings on record: series mostly up to 92.2 µM. The method, boiled down: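 Read-out: dye fluorescence at 490 nm ex/535 nm em (monomers) and 540 nm ex/590 nm em (aggregates) in HepG2 cells. Compound exposure 1 hr at 37C, followed by 30 min dye loading.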
In assay [15] the target is Tumor necrosis factor (Homo sapiens) (UniProt P01375). Nature of the assay: qHTS assay to identify small molecules that stimulate Tumor Necrosis Factor-alpha (TNF-alpha) secretion (AID 651757; active means well fitted curve in the direction sought with a large enough effect in the signal ratio; the % refers to the signal ratio; further: 0% is about no effect). The settings on record: Human cells, HTRF 665/615 ratio; series mostly up to 92.2 µM. Summed up:
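THP-1 cells, 3000/well; compound 17 hrs, 37 C; add cryptate/XL665 anti-TNF-alpha antibody pair; 3 hr RT; TR-FRET (HTRF) read of secreted TNF-alpha. Quantitative HTS format.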

Assay [16] deals with Glutaminase kidney isoform, mitochondrial (Homo sapiens) (UniProt O94925). The experiment in a line: qHTS for Inhibitors of Glutaminase (GLS): LOPAC Validation (AID 624146). Further: potency means the concentration at half of the fitted maximal effect; nearly all actives have a fitted effect of over 60% in size. The following applies: glutaminase enzyme activity inhibition. Summed up:
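hKGA in 45 mM KH2PO4 pH 8.2, 0.02% Tween-20 with pin-transferred compounds; 1 mM L-glutamine (stock) plus glutamate oxidase/HRP/Amplex Red coupling added. Fluorescence read initially and after 30 min at RT.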

A short description of assay [17]: qHTS of Trypanosoma Brucei Inhibitors: LOPAC Validation (AID 624147). Further: 0% is about no effect. The settings on record: purified enzyme assay, luminescence, 45 min; series mostly up to 57.5 µM. Summed up: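 ADP (130 uM final) triggers the TbPYK reaction after compound addition; incubation is 45 min at room temperature. Kinase-Glo Plus is then added and luminescence imaged. Normalized data are fitted to concentration-effect curves.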

For assay [18], the target named is Glucagon-like peptide 1 receptor (Homo sapiens) (UniProt P43220). The experiment in a line: qHTS of GLP-1 Receptor Agonists: LOPAC Validation (AID 624148).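 Further: luminescence from a luciferase reporter switched on by cAMP; 0% is about no effect; higher luminescence signal means agonism.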 The following applies: GLP-1R agonist cell assay; series mostly up to 46.1 µM. Summed up: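 Agonism scored as increased luciferase luminescence driven by cAMP in HEK293 clones carrying GLP-1R. Cells settled 12 hours, received compound for 4-6 hr at 37 deg C, 5% CO2, and were read after 12 min detection reagent at RT.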

The nature of assay [19]: qHTS of Nrf2 Activators: LOPAC Validation (AID 624149). Further: 0% is about no effect. The settings on record: Nrf2/ARE reporter cell assay; series mostly up to 46.1 µM. The method, boiled down: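 AREc32_Fluc cells, 1000/well, OPTI-MEM + 5% FBS, o/n 37 deg C 5% CO2; compound pin-transfer, 24 hr 37 deg C; Steady-Glo 30 min RT, luminescence read.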
Assay [20] can be described thus: HTS Assay for Allosteric Antagonists of the Human D2 Dopamine Receptor: Hit Validation in HTRF (AID 624455). Further: on the % scale 0 is the no-effect control and ±100 the full control effect. The settings on record: Cells stably expressing D1 dopamine receptor, inhibition mode; series mostly up to 46.1 µM. Summed up:
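HTRF read-out; cells stably expressing D1 receptor; hits scored for inhibition of D1-mediated response. Primary screen: calcium flux, force-coupled inducible Hek293 Trex D2 line, antagonism vs EC80 dopamine.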
For orientation: In TR-FRET formats the signal depends on donor and acceptor labels being close together.

“And” between values parts separate entries of the source, which are not always exact repeats. Equal values may be shown once. A number with no mark means an inactive call. Records with an inconclusive call do not appear. The source made the active and inactive calls. Unless noted, the call rests on the fitted dose curve; in most records, active means well fitted curve in the direction sought with a large enough effect; inconclusive means small, poorly fitted or top-dose-only effect, or another doubt; inactive means no such curve, though single readings can be large; an effect the other way counts as inactive or inconclusive.

Chain of Voltage-gated inwardly rectifying potassium channel KCNH2 (Homo sapiens) (Q12809 whole entry, looked up): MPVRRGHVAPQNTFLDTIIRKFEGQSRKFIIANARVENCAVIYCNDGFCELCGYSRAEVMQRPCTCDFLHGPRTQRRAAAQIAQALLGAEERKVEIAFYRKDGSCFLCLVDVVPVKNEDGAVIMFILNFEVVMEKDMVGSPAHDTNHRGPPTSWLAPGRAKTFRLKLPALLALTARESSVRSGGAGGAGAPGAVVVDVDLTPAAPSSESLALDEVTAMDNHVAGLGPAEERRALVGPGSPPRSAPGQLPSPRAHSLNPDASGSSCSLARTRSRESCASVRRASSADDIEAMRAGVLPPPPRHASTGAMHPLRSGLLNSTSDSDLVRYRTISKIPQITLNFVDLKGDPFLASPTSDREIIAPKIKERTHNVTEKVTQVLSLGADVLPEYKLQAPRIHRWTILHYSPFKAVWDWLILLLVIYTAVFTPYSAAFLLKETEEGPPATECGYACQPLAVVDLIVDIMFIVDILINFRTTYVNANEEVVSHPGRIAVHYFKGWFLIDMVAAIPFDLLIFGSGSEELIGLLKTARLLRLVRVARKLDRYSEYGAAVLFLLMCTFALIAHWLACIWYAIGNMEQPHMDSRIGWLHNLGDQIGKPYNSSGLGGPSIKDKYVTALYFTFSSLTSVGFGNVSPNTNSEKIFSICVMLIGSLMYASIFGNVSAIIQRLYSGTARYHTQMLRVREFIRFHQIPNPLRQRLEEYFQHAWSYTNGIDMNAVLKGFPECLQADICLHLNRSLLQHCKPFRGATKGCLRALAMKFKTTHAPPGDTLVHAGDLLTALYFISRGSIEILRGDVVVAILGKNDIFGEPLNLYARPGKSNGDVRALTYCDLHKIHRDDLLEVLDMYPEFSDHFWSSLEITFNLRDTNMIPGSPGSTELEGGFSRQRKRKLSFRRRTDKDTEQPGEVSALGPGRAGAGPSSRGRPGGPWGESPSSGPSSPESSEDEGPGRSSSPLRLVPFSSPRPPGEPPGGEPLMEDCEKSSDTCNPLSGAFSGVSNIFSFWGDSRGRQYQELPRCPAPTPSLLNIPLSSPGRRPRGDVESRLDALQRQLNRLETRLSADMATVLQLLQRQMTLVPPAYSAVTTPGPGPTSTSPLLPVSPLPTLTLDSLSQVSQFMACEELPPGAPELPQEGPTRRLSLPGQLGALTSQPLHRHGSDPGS
Chain of Thyroid hormone receptor beta (Homo sapiens) (P10828 whole entry, looked up): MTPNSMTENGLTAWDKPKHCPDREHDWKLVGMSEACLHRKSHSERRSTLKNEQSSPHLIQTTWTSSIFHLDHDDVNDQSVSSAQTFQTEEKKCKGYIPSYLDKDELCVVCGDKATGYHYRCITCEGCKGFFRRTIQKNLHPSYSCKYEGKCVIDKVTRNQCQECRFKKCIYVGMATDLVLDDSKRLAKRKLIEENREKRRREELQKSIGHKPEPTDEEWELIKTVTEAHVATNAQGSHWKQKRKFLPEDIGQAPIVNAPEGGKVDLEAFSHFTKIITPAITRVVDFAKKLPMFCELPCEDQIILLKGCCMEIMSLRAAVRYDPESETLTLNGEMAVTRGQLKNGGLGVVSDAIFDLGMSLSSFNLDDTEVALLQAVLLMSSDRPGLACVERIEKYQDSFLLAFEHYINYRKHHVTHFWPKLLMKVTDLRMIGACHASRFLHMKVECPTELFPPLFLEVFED
Chain of Tumor necrosis factor (Homo sapiens) (P01375 whole entry, looked up): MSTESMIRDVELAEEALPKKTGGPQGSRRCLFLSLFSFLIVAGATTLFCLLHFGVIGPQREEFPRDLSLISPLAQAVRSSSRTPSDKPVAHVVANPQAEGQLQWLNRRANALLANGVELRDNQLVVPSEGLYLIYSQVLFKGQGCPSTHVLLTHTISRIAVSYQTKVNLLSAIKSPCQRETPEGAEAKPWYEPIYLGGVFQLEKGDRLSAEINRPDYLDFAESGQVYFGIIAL
Chain of Luciferin 4-monooxygenase (Photinus pyralis) (P08659 whole entry, looked up): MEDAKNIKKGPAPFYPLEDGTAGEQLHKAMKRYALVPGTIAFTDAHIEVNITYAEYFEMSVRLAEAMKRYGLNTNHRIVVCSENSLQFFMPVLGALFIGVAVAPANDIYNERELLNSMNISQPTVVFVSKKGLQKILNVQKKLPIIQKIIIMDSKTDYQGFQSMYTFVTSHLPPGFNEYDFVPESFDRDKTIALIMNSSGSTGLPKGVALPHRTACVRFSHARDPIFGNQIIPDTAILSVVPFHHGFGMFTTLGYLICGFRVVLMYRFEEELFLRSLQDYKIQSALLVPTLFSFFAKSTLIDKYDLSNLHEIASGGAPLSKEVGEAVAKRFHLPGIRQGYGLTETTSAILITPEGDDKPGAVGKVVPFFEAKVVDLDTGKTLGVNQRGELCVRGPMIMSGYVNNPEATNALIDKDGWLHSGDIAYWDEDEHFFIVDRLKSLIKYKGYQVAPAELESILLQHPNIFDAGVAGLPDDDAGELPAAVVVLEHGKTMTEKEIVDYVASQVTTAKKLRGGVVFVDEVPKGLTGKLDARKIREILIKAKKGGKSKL
Chain of Peroxisome proliferator-activated receptor alpha (Homo sapiens) (Q07869 whole entry, looked up): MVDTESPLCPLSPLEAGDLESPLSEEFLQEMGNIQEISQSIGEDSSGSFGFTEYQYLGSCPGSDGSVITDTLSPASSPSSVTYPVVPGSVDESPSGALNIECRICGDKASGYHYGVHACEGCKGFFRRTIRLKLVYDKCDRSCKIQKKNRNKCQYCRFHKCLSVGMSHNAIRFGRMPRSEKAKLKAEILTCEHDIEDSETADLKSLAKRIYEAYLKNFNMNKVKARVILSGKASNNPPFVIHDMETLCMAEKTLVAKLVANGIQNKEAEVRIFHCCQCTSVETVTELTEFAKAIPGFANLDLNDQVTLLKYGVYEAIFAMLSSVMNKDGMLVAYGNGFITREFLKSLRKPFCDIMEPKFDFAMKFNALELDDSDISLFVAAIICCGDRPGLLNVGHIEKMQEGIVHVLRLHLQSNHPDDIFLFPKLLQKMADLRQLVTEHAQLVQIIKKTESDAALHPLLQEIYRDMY
Chain of Glucagon-like peptide 1 receptor (Homo sapiens) (P43220 whole entry, looked up): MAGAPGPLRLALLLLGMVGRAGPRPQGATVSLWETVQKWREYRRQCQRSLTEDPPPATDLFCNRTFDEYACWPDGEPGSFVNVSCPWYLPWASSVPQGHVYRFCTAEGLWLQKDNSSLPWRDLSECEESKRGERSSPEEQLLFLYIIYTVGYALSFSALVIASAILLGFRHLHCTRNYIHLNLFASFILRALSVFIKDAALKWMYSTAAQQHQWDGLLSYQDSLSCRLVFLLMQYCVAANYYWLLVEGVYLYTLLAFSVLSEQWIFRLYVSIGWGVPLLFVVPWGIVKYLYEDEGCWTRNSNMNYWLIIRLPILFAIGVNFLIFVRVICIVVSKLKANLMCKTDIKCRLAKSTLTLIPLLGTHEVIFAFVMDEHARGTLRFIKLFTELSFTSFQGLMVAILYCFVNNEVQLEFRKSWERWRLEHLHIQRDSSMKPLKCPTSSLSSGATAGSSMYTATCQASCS
Chain of Glutaminase kidney isoform, mitochondrial (Homo sapiens) (O94925 whole entry, looked up, canonical isoform): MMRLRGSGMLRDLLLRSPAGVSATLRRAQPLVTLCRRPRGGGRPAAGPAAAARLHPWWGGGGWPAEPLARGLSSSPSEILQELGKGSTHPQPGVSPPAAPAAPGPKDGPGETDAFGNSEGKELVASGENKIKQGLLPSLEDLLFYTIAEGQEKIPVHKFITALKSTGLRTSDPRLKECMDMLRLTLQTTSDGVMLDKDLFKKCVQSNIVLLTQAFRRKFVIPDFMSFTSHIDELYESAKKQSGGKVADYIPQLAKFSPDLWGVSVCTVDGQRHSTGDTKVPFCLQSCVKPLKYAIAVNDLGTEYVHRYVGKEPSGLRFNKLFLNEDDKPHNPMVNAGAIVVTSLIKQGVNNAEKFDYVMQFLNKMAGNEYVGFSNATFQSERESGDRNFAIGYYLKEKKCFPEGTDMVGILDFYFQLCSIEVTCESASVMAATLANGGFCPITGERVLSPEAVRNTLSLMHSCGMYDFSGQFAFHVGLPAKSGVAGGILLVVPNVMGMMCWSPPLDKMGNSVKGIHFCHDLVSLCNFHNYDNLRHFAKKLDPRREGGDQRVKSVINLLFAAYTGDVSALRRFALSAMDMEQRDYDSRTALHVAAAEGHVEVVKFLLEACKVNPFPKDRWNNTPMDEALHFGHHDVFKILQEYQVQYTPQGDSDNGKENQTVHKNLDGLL

With `Oc1cccc(O)c1O`, in assay [1], the activity change % (negative = inhibition) is -26.7%. Moreover, the Potency result in assay [2], in assay [3], in [4] and in assay [9] was “inactive” throughout. In addition, in assay [5], the ratio activity, negative = inhibition is -1.18%. Besides, the Potency in assay [6] was 5.96 µM (active); in [10] it was 75 µM (active). For the same compound, the activation in assay [7] is 2.6%; in [8], 2.45%; in assay [11] it was -0.8%. The max response in assay [12] is 0.0177%.
`OCl`: in assay [1], the activity change % (negative = inhibition) was -3.27%. The Potency result in [2], in [13], in assay [3], in [4], in assay [6] and in assay [14] was “inactive” throughout. The Potency entry in assay [9] and in assay [15] was “inactive” each time. Further, the activation was -2.68% in assay [7], -0.921% in [8] and 0.267% in assay [11]. Further, the max response in [12] was -2.41%.
In the case of `Oc1ccc(/C=C/c2cc(O)cc(O)c2)cc1`, the activity change % (negative = inhibition) in [1] is 0.49% and -24.4%. Besides, the Potency entry in assay [2] is “inactive”. In addition, the Potency was 5.01 µM (active) in assay [16]; 19.3 µM (active) and 37.6 µM (active) in assay [6]; 1.88 µM (active) in [14]; 5.31 µM (active) in assay [9]; 25.1 µM (active) in [11]. The compound was classed as inactive in assay [17], in assay [18], in [19] and in assay [20]. The activation in assay [7] was 5.17% and 7.3%; in [8], 5.67%. The max response in assay [12] was -3.92% and -4.52%.
With `ClC(Cl)Cl`, the activity change % (negative = inhibition) in assay [1] is -7.48%. Besides, the Potency entry in assay [2], in [3], in [4], in assay [6], in assay [14] and in assay [9] was “inactive” each time. Further, in assay [15], the Potency result was “inactive”. Further, the activation in [7] was 0.456%; in assay [8], -1.06%; in [11], -0.58%. The max response in assay [12] was 0.366%.
Take `CC[C@H]1OC(=O)[C@H](C)[C@@H](O[C@H]2C[C@@](C)(OC)[C@@H](O)[C@H](C)O2)[C@H](C)[C@@H](O[C@@H]2O[C@H](C)C[C@H](N(C)C)[C@H]2O)[C@](C)(O)C[C@@H](C)CN(C)[C@H](C)[C@@H](O)[C@]1(C)O`: in [1], the activity change % (negative = inhibition) was -2.15%. The Potency result in assay [2], in assay [13], in [3], in assay [4], in [6] and in [14] was “inactive” each time. The Potency result in assay [9] and in [15] was “inactive” in each case. Further, the activation in assay [7] is -5.82%; in assay [8], -0.197%; in assay [11] it was 0.789%. The max response in [12] was -5.78%.
For the compound `O=c1n(CC2CO2)c(=O)n(CC2CO2)c(=O)n1CC1CO1` (stereo unspecified), the activity change % (negative = inhibition) in [1] was -18.3% and -20.3%. Also, the Potency result in assay [2], in assay [13], in assay [3], in assay [14] and in assay [9] was “inactive” each time. The ratio activity, negative = inhibition in [5] is -25.3%. In addition, the Potency in assay [6] was 7.5 µM (active) and 6.86 µM (active); in assay [7], 15.8 µM (active) and 39.8 µM (active). The activation in assay [8] was -0.976% and -0.874%; in assay [11], 1.5% and 3.12%. Further, in assay [12], the max response was -0.847% and -0.241%.
